Screens deposited in PubChem BioAssay by National Center for Advancing Translational Sciences (NCATS).
D2 ag-1 = D2 dopamine receptor (human) agonism; AID 485358; HEK293 T-REx D2 cells, calcium flux agonist mode; 340,000 tested, 0.53% active; P14416; activation, % at 2 µM;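 active means activation over 3 SD above normal in the single-dose calcium agonist read, cut at about 30% in these data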; further: 0% is about no effect
Target sequence (P14416 whole entry, looked up): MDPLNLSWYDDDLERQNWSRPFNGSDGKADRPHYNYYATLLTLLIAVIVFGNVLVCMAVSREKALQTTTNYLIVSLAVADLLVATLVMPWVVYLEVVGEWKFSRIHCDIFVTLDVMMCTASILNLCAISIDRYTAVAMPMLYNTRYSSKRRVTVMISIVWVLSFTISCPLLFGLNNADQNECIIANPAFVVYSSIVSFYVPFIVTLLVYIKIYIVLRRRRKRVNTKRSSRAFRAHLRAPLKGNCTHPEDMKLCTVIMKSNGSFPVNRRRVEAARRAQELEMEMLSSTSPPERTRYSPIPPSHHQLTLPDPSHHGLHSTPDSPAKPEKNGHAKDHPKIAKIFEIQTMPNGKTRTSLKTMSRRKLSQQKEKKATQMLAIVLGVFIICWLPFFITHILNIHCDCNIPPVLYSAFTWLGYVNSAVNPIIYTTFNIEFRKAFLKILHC
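Tetracycline-induced HEK293 T-REx cells with force-coupled D2 receptor, plated overnight at 30 C, loaded with no-wash calcium dye. After a 10 s baseline, compound was pin-added and calcium flux read kinetically for 180 s; calcium rises flagged agonists.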
D2 PAM-1 = positive allosteric modulators of human D2 dopamine receptor. P14416. HEK293 T-REx D2, calcium flux, EC20 dopamine potentiation. potentiation, % at 10 µM. 340,000 tested, 0.34% active. AID 485347;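 active means potentiation over 3 SD above the plate norm, cut at about 30% in these data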; further: 0% is about no effect
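Tetracycline-induced HEK293 T-REx cells force-coupled to calcium signalling expressed D2; compounds were pin-added after a 10 s baseline, read kinetically 180 s, then an EC20 dopamine challenge followed with a further 180 s calcium read.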
D2 ag-2 = activates the human D2 dopamine receptor. DiscoveRx PathHunter D2 beta-arrestin, luminescence, 90 min; 100% = 57 uM dopamine signal. activation, % (test concentration not listed). 360,000 tested, 0.084% active; in the data active means activation above about 40%
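DiscoveRx PathHunter D2 beta-arrestin cells (2,100/well) attached overnight, then compound-stimulated 90 min at 37 C in HBSS/10 mM HEPES/0.1% Tween-20 buffer; beta-galactosidase complementation read by luminescence after 1 h at ambient temperature. Dopamine 57 uM final (EC100) as control.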
D2 PAM-2 = human D2 receptor positive allosteric modulation. DiscoveRx D2 beta-arrestin cells, luminescence, 90 min; 100% = 57 uM dopamine signal. 360,000 tested, 0.23% active. potentiation, % (no concentration beside the values); in the data active means potentiation above about 50%
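D2 cells co-treated with compound plus 50 nM dopamine (EC20) for 90 min at 37 deg C to detect potentiation. Beta-arrestin recruitment was read as enzyme-fragment luminescence after 1 h at ambient temperature. Full response was set by 57 uM dopamine.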
D2 antag = antagonizes the human D2 dopamine receptor; P14416; HEK293 TREx D2 cells, calcium flux, dopamine EC80; inhibition, % at 10 µM; 340,000 tested, 2% active; in the data active means inhibition above about 30%; inactive means below that, where a call was filed; further: 0% is about no effect
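Overnight-induced (tetracycline, 30 C) HEK293 T-REx cells carrying force-coupled D2 receive a no-wash calcium dye, then compound, then EC80 dopamine at 180 s; signals are read kinetically throughout.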
The depositor's hits bear a star; ? = inconclusive; · = no result given. This is a sample that favours compounds with a hit; in the whole collection about 2.4% have one here.

SMILES	D2 ag-1	D2 PAM-1	D2 ag-2	D2 PAM-2	D2 antag
Cc1cc(Cl)ccc1OCC(=O)NCCCn1ccnc1	-1	-12	0	-23	5
Cc1ccc(S(=O)(=O)NCCSc2nncn2C)cc1	0	35*	1	-4	-16
COc1cc(CN2CCN(Cc3ccc(C)cc3)C(CCO)C2)cc(OC)c1O (stereo not given)	1	-18	3	-16	57*
COc1ccc(C(=O)Nc2ccccc2SCc2cc(=O)n3nc(C)sc3n2)cc1OC	0	-2	2	-6	1
CCCc1cc(C(=O)Cc2ccccn2)c(O)cc1O	-1	9	-7	0	37*
CCc1cc(=O)n2[nH]c(C)c(-c3ccc(OC)cc3)c2n1	0	-17	-4	-45	34*
COc1cc(CNC2CCCC2)c(Br)cc1OC1CCCC1	1	-20	-18	-21	-3
Nc1cc(N)nc(SCc2ccccc2)n1	0	-11	0	0	-14
CC(=C/c1ccc(C(C)C)cc1)/C=N/NC(=O)c1ccncc1	-5	4	4	2	36*
Cc1cc(Cl)ccc1OCC(=O)N1CCC(c2nc3ccccc3o2)CC1	0	13	·	·	·
CC(C)c1nnc(N2C(=O)C(O)=C(C(=O)c3cccs3)C2c2ccccc2)s1 (stereo not given)	166*	3	-2	-2	48*
CCc1c(C)nc2nc(-c3ccccc3)nn2c1NCc1ccc(C)cc1	0	-3	·	·	·
Cc1nn2c(N3CCOCC3)cc(C(C)(C)C)nc2c1-c1ccc(Cl)cc1	-1	2	-2	5	-6
CCOC(=O)N1CCN(CCC(=O)Nc2ccccc2OC)CC1	2	-6	-1	-12	50*
COc1ccc(S(=O)(=O)N2CCCCCC2)cc1C(=O)N(C)Cc1ccc(Cl)cc1Cl	2	-14	0	7	47*
O=C(O)c1cccnc1C(=O)N1CCc2c([nH]c3ccccc23)C1C(F)(F)F (stereo not given)	-2	6	4	-52	-16
CN1CCC(Oc2ccccc2Sc2ccccc2)CC1	1	-17	-3	-45	32*
COc1ccc(-c2nc(SCC(=O)c3ccc(OC)c(Br)c3)n[nH]2)cc1	-1	-6	·	·	·
O=C(OCC(=O)N1CCCC1=O)c1ccc(O)cc1O	0	1	-2	-8	4
CCOC(=O)C1CCN(C(=O)CN(c2ccc3c(c2)OCO3)S(C)(=O)=O)CC1	1	1	-2	-16	45*
CCn1c(SCC(=O)Nc2cc3oc4ccccc4c3cc2OC)nnc1-c1cccs1	37*	-15	12	0	45*
COc1ccccc1OCc1ccc(C(=O)N/N=C/c2ccco2)cc1	0	-18	-2	-25	44*
Cc1csc(NC(=O)C2CC(=O)N(c3ccc(C)c(C)c3)C2)n1 (stereo not given)	1	-9	-5	5	51*
O=C(C1CC1)N1CCN=C1SCc1ccccc1Cl	-1	4	-3	-11	35*
COc1cc(-c2cc3n(C)c(C)c(CCC(=O)O)c(=O)n3n2)cc(OC)c1OC	0	5	·	·	·
SMILES	D2 ag-1	D2 PAM-1	D2 ag-2	D2 PAM-2	D2 antag
COc1cccc(CC2(CO)CCCN(Cc3ccc(CN4CCCCC4)s3)C2)c1 (stereo not given)	-1	-18	-5	-19	40*
Cc1ccc(NS(=O)(=O)c2ccc(-c3cc(C)no3)cc2)c(C)c1	0	7	·	·	·
CCCOC(=O)Nc1cccc(C(C)=O)c1	0	10	0	-7	35*
CN(C)C(CNC(=O)c1ccc(C(=O)c2ccccc2)cc1)c1ccccc1 (stereo not given)	0	-18	-6	-13	-9
CCCS(=O)(=O)NCCc1sc2nc(-c3ccc(Cl)cc3)nn2c1C	·	1	·	·	·
COc1ccc(F)cc1-c1cc(C(=O)Nc2ccc(NC(C)=O)cc2)[nH]n1	·	·	1	-2	·
Cc1nc(-c2ccc(Cl)cc2)sc1CCNC(=O)c1ccco1	1	18	·	·	·
CC1=C/C(=N\OS(=O)(=O)c2ccccc2)C(C)=CC1=O	1	5	?	79*	-6
COc1cccc(CNC(=O)c2ccc(-c3nc(COc4ccccc4)c(C)o3)cc2)c1	2	6	·	·	·
COc1ccc(NC(=O)C2CCCNC2)cc1OCC(C)C (stereo not given)	0	5	3	-2	-3
Cc1nnc(N2CCCC(C(=O)Nc3cccc(C(F)(F)F)c3)C2)c2nn(-c3ccccc3)c(C)c12 (stereo not given)	·	12	·	·	·
CCCCCCOC(=O)C(C#N)c1nc2ccccc2nc1N1CCCCC1 (stereo not given)	-2	35*	-1	-7	-11
Cc1cc(C)n(-c2nc3ccccc3n3nnnc23)n1	-1	33*	0	-2	4
Cc1ccc(N(Cc2cccs2)C(=O)c2ccc(OC(C)C)cc2)cc1	-2	12	·	·	·
Cc1ccc(-n2c(SCC(=O)Nc3ccc4c(c3)OCCO4)nc3c([nH]c4ccccc43)c2=O)cc1	1	12	·	·	·
CCOc1c(Cl)cc(C(=O)NCCN2CCCCC2)cc1Cl	0	-9	1	-17	34*
Cc1ccc2c(c1)-c1c(cnn1CC(=O)N1CCN(c3cccc(C(F)(F)F)c3)CC1)CO2	0	-1	·	·	·
CCCN1CCCc2cc(CN)ccc21	0	-9	4	50*	9
O=C(CN1CCSC1=O)N1CCN(S(=O)(=O)c2ccccc2)CC1	0	-2	-2	-4	37*
CCn1c(COc2ccccc2)nnc1SCC(=O)c1cccc([N+](=O)[O-])c1	0	35*	-1	8	6
CC1CCC2(CC1)NC(=O)N(NC(=O)c1cccc(N(C)C)c1)C2=O (stereo not given)	0	-9	2	-1	33*
COc1cccc(NC(=O)N2C3CCCC2CC(NC(=O)C2CC2)C3)c1 (stereo not given)	1	-11	-4	-4	34*
Cc1nc2ncccn2c1-c1csc(NCc2ccco2)n1	0	38*	1	-20	1
CCSc1nnc(NC(=O)c2c(C)noc2C)s1	0	5	-4	-13	-7
CCOC(=O)c1sc(NC(=O)c2cc(-c3ccc(F)cc3)on2)c(C(=O)OCC)c1C	1	-4	·	·	·
